The values that follow come from ChEMBL document CHEMBL3988442, “University of Dundee, Small-Polar-MMV Screening Library” (2021).

For some of these results: Entries with a potency or affinity are not part of this list.

What all share (set-up): scale not given: direction of the effect not stated beside the values
Assay [1] addresses Protein translocase subunit SecA (Escherichia coli (strain K12)) (UniProt P10408). Put plainly: Assay to Identify E. coli SecA ATPase Inhibitors. In kind it is functional. Conditions: 30 µM.
Assay [2] has as its target T1, Ubiquitin-activating enzyme e1, putative (Leishmania donovani (strain BPK282A1)) (UniProt E9BSI1).
T1 sequence (whole entry): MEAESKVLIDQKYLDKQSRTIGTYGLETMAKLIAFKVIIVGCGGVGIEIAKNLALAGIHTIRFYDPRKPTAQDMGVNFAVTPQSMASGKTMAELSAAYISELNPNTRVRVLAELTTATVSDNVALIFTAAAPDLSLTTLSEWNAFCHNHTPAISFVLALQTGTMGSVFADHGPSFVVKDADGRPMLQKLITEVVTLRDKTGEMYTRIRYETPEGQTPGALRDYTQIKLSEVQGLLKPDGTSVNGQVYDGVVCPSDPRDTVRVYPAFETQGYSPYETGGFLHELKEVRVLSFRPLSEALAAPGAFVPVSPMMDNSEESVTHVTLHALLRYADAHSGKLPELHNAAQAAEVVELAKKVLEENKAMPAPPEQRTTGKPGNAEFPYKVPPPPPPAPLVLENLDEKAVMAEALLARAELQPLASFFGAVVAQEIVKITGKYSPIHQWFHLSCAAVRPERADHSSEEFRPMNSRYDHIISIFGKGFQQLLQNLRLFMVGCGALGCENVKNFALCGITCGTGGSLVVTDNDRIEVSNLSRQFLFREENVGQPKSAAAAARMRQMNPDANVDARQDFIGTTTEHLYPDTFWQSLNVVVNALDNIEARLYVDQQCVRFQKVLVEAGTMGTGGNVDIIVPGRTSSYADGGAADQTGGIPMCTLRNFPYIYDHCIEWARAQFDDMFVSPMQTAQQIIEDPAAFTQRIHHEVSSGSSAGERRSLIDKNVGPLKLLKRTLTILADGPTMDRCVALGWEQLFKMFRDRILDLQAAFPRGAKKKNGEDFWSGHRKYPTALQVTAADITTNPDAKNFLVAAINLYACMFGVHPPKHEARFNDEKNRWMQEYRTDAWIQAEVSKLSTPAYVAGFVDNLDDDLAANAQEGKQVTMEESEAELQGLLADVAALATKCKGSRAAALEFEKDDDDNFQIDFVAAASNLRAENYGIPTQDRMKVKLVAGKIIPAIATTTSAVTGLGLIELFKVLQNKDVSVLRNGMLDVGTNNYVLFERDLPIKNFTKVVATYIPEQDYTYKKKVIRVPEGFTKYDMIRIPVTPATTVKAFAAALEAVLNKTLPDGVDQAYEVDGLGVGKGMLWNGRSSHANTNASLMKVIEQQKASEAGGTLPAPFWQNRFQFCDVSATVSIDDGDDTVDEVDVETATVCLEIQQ
As to the kind of experiment: Leishmania donovani Ubiquitin Activating Enzyme (LdE1). It counts as functional. Conditions: 30 µM.

For assay [3], the target named is T2, Aspartate--tRNA(Asp/Asn) ligase (Mycobacterium tuberculosis (strain ATCC 25618 / H37Rv)) (UniProt P9WFW3). Note: in the data most compounds retested in dose-response had high values.
T2 sequence (whole entry): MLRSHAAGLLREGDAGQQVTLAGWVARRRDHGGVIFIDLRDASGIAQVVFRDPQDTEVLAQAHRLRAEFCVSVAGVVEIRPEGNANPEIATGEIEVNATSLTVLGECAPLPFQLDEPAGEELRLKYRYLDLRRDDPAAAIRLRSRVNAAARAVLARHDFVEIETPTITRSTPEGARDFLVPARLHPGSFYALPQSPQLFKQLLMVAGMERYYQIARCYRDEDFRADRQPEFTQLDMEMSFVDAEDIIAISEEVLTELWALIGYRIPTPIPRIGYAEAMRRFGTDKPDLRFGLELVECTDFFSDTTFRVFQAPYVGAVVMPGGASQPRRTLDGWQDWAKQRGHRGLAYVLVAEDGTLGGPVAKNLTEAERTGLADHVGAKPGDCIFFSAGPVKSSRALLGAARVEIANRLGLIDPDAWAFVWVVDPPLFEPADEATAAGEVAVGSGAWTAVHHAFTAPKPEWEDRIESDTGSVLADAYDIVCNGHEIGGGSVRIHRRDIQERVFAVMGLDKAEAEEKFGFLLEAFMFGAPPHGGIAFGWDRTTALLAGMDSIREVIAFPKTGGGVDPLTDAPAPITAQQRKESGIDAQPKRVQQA
As to the kind of experiment: Assay for Asp RNA synthetase-1 from Mycobacterium tuberculosis. It counts as functional. Conditions: 30 µM.

The target of assay [4] is AMP-activated protein kinase, AMPK (Homo sapiens) (UniProt P54646+O43741+P54619+Q9UGJ0+Q9Y478+Q13131+Q9UGI9). As to the kind of experiment: AMP-dependent Kinase enzyme assay. An in vitro enzyme assay that detects ADP turnover that is directly proportional to AMPK activity. This uses naive AMPK that is activated during the assay with MK-8722. Conditions: 30 µM. It counts as functional.

The target of assay [5] is Sialic acid-binding Ig-like lectin 9 (Homo sapiens) (UniProt Q9Y336). Put plainly: Hs-Siglec9 ALPHAscreen SOP 20170721. Conditions: 10 µM. Background: Bead proximity is the source of the signal in Alpha formats.
The next assay concerns Trypanosoma cruzi. Put plainly: Trypanosoma cruzi phosphomannomutase and mannose-1-phosphate guanylyltransferase assay. In kind it is functional. Conditions: 10 µM.
For assay [6], the target named is T3, Arginase-2, mitochondrial (Homo sapiens) (UniProt P78540).
T3 sequence (whole entry): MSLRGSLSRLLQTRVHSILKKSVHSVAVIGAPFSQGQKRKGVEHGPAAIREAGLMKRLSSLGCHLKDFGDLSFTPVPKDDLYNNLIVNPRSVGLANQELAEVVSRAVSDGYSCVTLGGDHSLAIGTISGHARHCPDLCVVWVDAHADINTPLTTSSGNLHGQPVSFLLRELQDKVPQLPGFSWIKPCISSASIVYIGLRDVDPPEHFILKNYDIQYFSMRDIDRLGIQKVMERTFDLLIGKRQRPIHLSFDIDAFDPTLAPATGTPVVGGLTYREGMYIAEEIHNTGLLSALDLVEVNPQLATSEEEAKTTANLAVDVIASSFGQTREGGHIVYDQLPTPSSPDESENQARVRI
As to the kind of experiment: in vitro enzyme assay to detect the production of urea directly proportional to the activity of Arginase II. Note: in the data most compounds retested in dose-response had high values. Conditions: 33.3 µM. In kind it is functional.

Assay [7] has as its target T4, Proteasome subunit beta (Trypanosoma cruzi) (UniProt O96673).
T4 sequence (whole entry): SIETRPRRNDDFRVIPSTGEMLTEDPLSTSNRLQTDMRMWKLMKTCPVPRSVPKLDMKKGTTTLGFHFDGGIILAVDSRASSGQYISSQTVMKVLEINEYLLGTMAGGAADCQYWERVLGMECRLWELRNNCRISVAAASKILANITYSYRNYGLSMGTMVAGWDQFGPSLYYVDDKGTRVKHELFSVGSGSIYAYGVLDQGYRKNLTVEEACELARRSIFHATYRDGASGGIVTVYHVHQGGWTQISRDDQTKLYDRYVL
As to the kind of experiment: Trypanosoma cruzi proteasome chymotrypsin-like activity (TcProtChymo) assay. Note: in the data most compounds retested in dose-response had high values. Conditions: 9.37 µM. It counts as functional.

The species named for another assay is Homo sapiens. Put plainly: To identify inhibition of the IFN signalling (Jak-Stat) pathway via expression of an eGFP reporter gene under the control of an IFN-stimulated response element (ISRE) containing MxA promoter. It counts as functional. Conditions: 30 µM. For orientation: In a reporter assay the amount or activity of a reporter protein is the signal.

Assay [8] deals with Shiga toxin 2 (Escherichia coli O157:H7) (UniProt P09385+P09386). Put plainly: E. coli 0.157:H7 Shiga Toxin SOP - stx2 screening assay. It counts as functional. Conditions: 30 µM.
The target in assay [9] is T5, Tyrosyl-tRNA synthetase, putative (Trypanosoma cruzi (strain CL Brener)) (UniProt Q4DSP6).
T5 sequence (whole entry): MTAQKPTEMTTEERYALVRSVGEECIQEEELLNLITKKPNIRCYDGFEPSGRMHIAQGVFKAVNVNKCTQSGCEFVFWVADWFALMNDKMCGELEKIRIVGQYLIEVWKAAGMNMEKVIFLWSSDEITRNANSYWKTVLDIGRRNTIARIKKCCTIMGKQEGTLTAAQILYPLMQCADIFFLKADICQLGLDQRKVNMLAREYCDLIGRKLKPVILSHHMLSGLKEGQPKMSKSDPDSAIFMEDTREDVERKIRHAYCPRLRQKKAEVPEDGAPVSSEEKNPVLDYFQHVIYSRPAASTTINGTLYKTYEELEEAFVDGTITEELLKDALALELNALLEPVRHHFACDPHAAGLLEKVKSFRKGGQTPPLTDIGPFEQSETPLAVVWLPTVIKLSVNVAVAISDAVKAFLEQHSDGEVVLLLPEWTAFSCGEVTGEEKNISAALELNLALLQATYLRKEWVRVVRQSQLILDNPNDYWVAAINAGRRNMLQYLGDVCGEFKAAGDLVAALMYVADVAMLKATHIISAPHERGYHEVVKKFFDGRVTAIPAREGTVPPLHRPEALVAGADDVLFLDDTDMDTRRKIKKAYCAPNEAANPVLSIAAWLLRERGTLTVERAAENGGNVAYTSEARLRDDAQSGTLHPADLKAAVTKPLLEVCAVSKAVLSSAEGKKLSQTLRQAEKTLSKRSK
Put plainly: Trypanosoma cruzi tyrosyl tRNA synthetase (TcYRS) _High Tyrosine SOP. Note: in the data most compounds retested in dose-response had high values. In kind it is functional. Conditions: 30 µM.

Assay [10] deals with T5, Tyrosyl-tRNA synthetase, putative (Trypanosoma cruzi (strain CL Brener)). As to the kind of experiment: Trypanosoma cruzi tyrosyl tRNA synthetase (TcYRS) SOP. It counts as functional. Conditions: 30 µM.
The target of assay [11] is Chromo domain-containing protein 1 (Saccharomyces cerevisiae (strain ATCC 204508 / S288c) (Baker's yeast)) (UniProt P32657). Put plainly: ScCHD-1 Enzyme Inhibition Assay. Note: in the data most compounds retested in dose-response had high values. Conditions: 30 µM. It counts as functional.
Sequence of Chromo domain-containing protein 1 (Saccharomyces cerevisiae (strain ATCC 204508 / S288c) (Baker's yeast)) (P32657 whole entry, the tested form may be a part): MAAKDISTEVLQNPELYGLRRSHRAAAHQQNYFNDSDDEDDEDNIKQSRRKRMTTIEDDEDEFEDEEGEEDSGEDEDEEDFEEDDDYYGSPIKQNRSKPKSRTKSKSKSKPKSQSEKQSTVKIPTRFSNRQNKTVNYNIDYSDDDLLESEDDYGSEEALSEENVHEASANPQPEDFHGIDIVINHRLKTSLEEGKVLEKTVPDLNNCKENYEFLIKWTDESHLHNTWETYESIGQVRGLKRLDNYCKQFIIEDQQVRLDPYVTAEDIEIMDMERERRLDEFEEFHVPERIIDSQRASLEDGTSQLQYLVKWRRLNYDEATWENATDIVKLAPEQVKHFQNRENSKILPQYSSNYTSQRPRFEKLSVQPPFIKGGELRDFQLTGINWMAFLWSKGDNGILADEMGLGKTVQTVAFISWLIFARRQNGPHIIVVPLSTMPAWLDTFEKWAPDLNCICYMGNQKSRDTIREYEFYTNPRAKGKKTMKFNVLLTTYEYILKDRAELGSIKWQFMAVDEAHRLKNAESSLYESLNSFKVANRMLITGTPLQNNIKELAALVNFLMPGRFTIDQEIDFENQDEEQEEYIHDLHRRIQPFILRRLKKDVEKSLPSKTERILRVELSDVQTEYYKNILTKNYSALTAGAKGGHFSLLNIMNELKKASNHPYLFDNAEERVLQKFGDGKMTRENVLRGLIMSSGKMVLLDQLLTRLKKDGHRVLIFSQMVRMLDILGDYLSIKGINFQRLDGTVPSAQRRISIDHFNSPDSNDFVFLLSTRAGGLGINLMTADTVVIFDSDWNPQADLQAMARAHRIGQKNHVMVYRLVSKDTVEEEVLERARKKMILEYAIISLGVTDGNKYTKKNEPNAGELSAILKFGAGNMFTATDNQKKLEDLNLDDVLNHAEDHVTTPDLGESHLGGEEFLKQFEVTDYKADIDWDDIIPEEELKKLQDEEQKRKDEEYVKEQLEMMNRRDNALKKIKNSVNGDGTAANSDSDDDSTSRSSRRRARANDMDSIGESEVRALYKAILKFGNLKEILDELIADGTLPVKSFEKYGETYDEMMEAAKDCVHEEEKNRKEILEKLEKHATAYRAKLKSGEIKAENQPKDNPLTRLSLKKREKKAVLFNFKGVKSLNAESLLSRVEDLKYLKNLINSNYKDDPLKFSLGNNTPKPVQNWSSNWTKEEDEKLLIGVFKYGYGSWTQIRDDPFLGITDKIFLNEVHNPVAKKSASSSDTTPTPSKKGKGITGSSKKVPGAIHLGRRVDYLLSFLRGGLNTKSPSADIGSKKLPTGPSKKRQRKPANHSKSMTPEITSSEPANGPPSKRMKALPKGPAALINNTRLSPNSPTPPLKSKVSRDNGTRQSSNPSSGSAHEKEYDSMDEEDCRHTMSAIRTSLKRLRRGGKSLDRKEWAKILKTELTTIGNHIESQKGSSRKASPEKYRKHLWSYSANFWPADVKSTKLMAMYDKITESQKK

Sequence of Protein translocase subunit SecA (Escherichia coli (strain K12)) (P10408 whole entry): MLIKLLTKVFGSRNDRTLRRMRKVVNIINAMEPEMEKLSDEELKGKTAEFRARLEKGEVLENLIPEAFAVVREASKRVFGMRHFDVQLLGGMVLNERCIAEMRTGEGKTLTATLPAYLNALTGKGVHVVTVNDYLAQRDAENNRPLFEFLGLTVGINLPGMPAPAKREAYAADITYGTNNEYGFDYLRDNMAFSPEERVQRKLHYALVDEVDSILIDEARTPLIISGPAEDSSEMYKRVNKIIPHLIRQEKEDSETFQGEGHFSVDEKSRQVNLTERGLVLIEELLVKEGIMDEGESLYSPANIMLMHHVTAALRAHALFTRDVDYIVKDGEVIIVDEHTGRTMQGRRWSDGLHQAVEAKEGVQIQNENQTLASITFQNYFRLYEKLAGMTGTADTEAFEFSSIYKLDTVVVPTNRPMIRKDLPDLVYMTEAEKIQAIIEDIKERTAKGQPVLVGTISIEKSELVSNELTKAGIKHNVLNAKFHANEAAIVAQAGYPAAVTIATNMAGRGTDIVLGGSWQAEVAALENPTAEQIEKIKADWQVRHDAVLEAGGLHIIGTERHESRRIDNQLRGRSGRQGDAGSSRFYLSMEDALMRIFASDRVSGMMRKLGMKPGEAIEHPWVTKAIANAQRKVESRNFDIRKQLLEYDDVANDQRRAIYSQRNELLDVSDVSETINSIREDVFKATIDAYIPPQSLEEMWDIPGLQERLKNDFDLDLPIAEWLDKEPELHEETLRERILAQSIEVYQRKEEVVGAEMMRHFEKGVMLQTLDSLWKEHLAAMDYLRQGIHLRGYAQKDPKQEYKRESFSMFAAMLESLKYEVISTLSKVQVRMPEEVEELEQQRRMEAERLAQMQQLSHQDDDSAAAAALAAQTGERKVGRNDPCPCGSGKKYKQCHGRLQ
Sequence of Sialic acid-binding Ig-like lectin 9 (Homo sapiens) (Q9Y336 whole entry): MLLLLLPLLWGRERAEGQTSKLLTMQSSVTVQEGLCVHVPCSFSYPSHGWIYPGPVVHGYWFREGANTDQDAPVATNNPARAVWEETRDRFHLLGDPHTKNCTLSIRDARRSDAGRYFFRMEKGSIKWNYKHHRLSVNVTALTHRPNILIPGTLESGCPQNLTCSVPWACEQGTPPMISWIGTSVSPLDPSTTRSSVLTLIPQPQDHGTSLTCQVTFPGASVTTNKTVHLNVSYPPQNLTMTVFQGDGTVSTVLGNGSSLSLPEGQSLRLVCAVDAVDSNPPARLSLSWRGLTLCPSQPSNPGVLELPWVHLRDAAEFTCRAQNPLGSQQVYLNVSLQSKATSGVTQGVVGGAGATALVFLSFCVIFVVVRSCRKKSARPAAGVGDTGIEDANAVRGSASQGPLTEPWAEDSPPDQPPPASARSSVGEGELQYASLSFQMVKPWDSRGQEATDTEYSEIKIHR

As for `O=C(N[C@H]1CN[C@H]2CCCO[C@H]21)c1cscn1`, the Percent Effect was 1.11% in assay [1]; 21.9% in [2]; 4.92% in assay [3]; -4.2% in assay [4]; 5.27% in assay [5]; 0% in the assay with Trypanosoma cruzi. For the same molecule, the Percent Effect is -1.6% in assay [6]; 18.6% in assay [7]; 4.9% in the assay filed under Homo sapiens; -0.964% in [8]; 7.29% in [9]; 13.6% in assay [10]. In assay [11], the Percent Effect was -4.35%.

For the molecule `Cc1oc(-c2ccco2)nc1CC(=O)N1CCN(C2CCC2)CC1`, the Percent Effect in [1] is -7.4%; in [2] it was 7.79%; in assay [3] it was -0.115%; in assay [4], -1.25%; in assay [5], 1.16%; in the assay with Trypanosoma cruzi, 1.08%. Moreover, the Percent Effect in assay [6] was found to be 4%; in [7], 12.8%; in the assay filed under Homo sapiens, 2.52%; in assay [8] it was 24.8%; in assay [9], 0%; in [10], 7.06%. The Percent Effect in assay [11] is -19%.

In the case of `CN(C)C(=O)CN1CCN(C(=O)Cc2csc(-c3ncccn3)n2)CC1`, the Percent Effect in assay [1] was -3.23%; in [2], 13.2%; in assay [3], -1.92%; in assay [4], -1.28%; in [5], 12%; in the assay on Trypanosoma cruzi, -3.19%. Besides, the Percent Effect in [6] stood at 1.92%; in assay [7], 8.69%; in the assay filed under Homo sapiens it was 23.7%; in assay [8], 30%; in [9] it was 5.39%; in [10], 9.76%. Further, the Percent Effect in [11] was -7.21%.

With `Cc1noc(C)c1CN1CC[C@H]2C[C@@H](c3ccncn3)O[C@@H]2C1`, the Percent Effect was -2.74% in [1]; 8.11% in assay [2]; -3.25% in assay [3]; 5.49% in assay [4]; 1.24% in assay [5]; 5.57% in the assay with Trypanosoma cruzi. The Percent Effect was -2.87% in assay [6]; 14.2% in assay [7]; 17.1% in the assay filed under Homo sapiens; 5.98% in [8]; 2.16% in assay [9]; 17.9% in assay [10]. Further, the Percent Effect in assay [11] amounted to 2.76%.
